Shown is part of a subset that was picked to be rich in hits.
RT RNaseH block = inhibitors of HIV-1 reverse transcriptase RNase H; P04585; RT-RNase H RNA/DNA duplex cleavage, fluorescence; inhibition, % at 10 µM; hit rate 1.9% among 65,000; in the data active = inhibition above about 50%
Each line names hits and unclear results; the compound was inactive in the other large screens.

COc1ccc(-n2c(-c3ccco3)n[nH]c2=S)cc1	RT RNaseH block 57
COC(=O)c1sc2ccccc2c1C(=O)OC	none
O=C(Nc1ccc2nc[nH]c2c1)c1ccco1	none
Cn1nnc2cc(C(=O)N3CCN(c4ccccc4)CC3)ccc21	none
COc1cc(C(=O)OCC(=O)Nc2c(F)c(F)c(F)c(F)c2F)cc(OC)c1OC	none
Clc1ccc(-c2nn3c(Cn4cnc5ccccc54)nnc3s2)c(Cl)c1	RT RNaseH block 71
O=C1Nc2ccccc2OC1CC(=O)N1CCN(c2cccc(C(F)(F)F)c2)CC1 (configuration not stated)	none
COc1ccc(-n2nnnc2Sc2ccc(S(=O)(=O)N3CCOCC3)cn2)cc1	RT RNaseH block 86
COc1ccccc1C1c2c(oc3ccc(Cl)cc3c2=O)C(=O)N1c1cc(C)on1 (configuration not stated)	RT RNaseH block 51
O=C1c2ccccc2C(=O)N1Cc1nc2ccccc2c(=O)n1CCCn1ccnc1	none
N=C1C(c2ccccc2)=C(O)CN1Cc1ccco1	none
COc1ccccc1-n1c(SCC(=O)N2CCCC2)nc2cccnc21	none
C/C=C/Cn1c(SCCCc2ccccc2)nc2c1c(=O)[nH]c(=O)n2C	none
CC(=O)N=c1sc(S(N)(=O)=O)nn1C	RT RNaseH block 67
CCn1c(SCC(=O)c2ccc(OC)cc2)nnc1C(C)NC(=O)c1ccc(OC)cc1 (configuration not stated)	none
CC(C)(C)NC(=O)C(c1ccccc1F)N(Cc1ccco1)C(=O)c1csnn1 (configuration not stated)	none
O=C(CN1CCN(c2ccccn2)CC1)Nc1cc(C(F)(F)F)ccc1Cl	none
CCCCCCC(=O)N(O)C1CC(=O)N(c2ccc(Br)cc2)C1=O (configuration not stated)	none
CC1(C)CC(=O)N(c2ccccc2)C1(C)O (configuration not stated)	none
COc1ccc2c(c1)c(C(O)CN1CCC3(CC1)OCCO3)c(C)n2C (configuration not stated)	none
COc1cccc(C2NC(=O)NC(C)=C2C(=O)OCCSC)c1OC (configuration not stated)	none
CCOC(=O)c1c(-c2ccccc2)csc1NC(=O)c1nn(CC)cc1Br	RT RNaseH block 67
CN1CCN(C(=O)c2ccccc2NC(=O)Cc2ccccc2)CC1	none
O=C(c1cccs1)N(Cc1ccccn1)Cc1ccco1	none
Cc1ccc(-c2nc3ccccc3[nH]2)cc1NC(=O)c1ccco1	none
Cn1c(=O)[nH]c(=O)c2c1nc(N1CCOCC1)n2CC(O)COc1ccccc1 (configuration not stated)	none
CCOC(=O)Nc1nnc(-c2cccc(OC)c2)s1	none
O=C(CCSc1nc(-c2ccco2)cc(C(F)(F)F)n1)Nc1ccc2c(c1)OCO2	none
Cc1cc(S(=O)(=O)N2CCN(c3ncccn3)CC2)ccc1-n1cnnn1	none
O=C(Cn1c(=O)sc2ccccc21)Nc1ccccc1C(=O)O	none
O=C1c2ccccc2C(Nc2ccc(Cl)cn2)N1c1cccnc1 (configuration not stated)	none
CC(C)n1c(SCCCc2ccccc2)nc2c1c(=O)[nH]c(=O)n2C	RT RNaseH block 56
O=C(Nc1ccccc1C(=O)OCC(=O)N1CCc2ccccc2C1)c1ccco1	none
O=C(CCCn1c(=S)[nH]c2cc3c(cc2c1=O)OCO3)N1CCN(c2ccccn2)CC1	none
C=CCOc1nc2c(c(=O)n(C)c(=O)n2C)n1Cc1c(Cl)cccc1Cl	none
Cc1c(NC(=O)c2cc(-c3ccc4c(c3)OCO4)on2)c(=O)n(-c2ccccc2)n1C	none
Cc1cc(NC(=O)c2cc(-c3ccccc3)on2)n(-c2ccccc2)n1	none
O=C(c1ccccc1CCc1ccccc1)N1CCOCC1	none
COc1ccc2ccc(Oc3ncccn3)cc2c1	none
CCOc1ccc(N2CC(=O)N/C2=N\c2nc(C)cc(C)n2)cc1	none
COc1ccccc1N1CCN(C(=O)c2cc(-c3ccco3)on2)CC1	none
O=C(c1cccc(Cl)c1)N1CCN(Cc2ccccc2F)CC1	none
O=C(Nc1ccc(N2CCOCC2)cc1)Nc1ccc2nc(-c3ccco3)c(-c3ccco3)nc2c1	RT RNaseH block 68
Cn1c(=O)c2c(SCC(=O)NCC3CCCO3)nc(-c3cccs3)nc2n(C)c1=O (configuration not stated)	none
Cc1oc(/N=C/c2c(O)ccc3ccccc23)c(C#N)c1C	RT RNaseH block 73
C/C(=N\O)C(=O)C(CN1CCCCC1)CN1CCCCC1	RT RNaseH block 51
CCCOc1ccc(OC(=O)c2ccc(Br)o2)cc1	none
COc1ccc(N2C(=O)CC(N3CCN(c4nc5ccccc5s4)CC3)C2=O)cc1 (configuration not stated)	none
COCCN1Cc2cccc(C(=O)NCc3ccc4c(c3)OCO4)c2C1=O	none
O=C(CN1C(=O)CCS(=O)(=O)c2ccccc21)Nc1cccc(Cl)c1	none
O=C(NCC1CCCO1)C1CCC(CNS(=O)(=O)c2ccccc2)CC1 (configuration not stated)	none
S=c1[nH]nc(-c2ccco2)n1-c1cccc2ccccc12	RT RNaseH block 54
O=S(=O)(NCc1ccc2c(c1)OCO2)c1cccc(S(=O)(=O)N2CCOCC2)c1	none
